Measurements from PubChem BioAssay (Tox21).
Records with an inconclusive call do not appear. A call without a number means that no potency is given here. Active and inactive are the calls of the source. Calls follow the shape of the full dose curve.

Experiment: p53 small molecule agonists, cell-based qHTS assay: qHTS cell viability counter screen (AID 1963581); also: nearly all actives have a fitted effect of over 45% in size
Details: p53RE-bla HCT-116 viability, ATP luminescence, 16 h; series mostly up to 66 µM
Description: National Center for Advancing Translational Sciences [NCATS]
Division of Preclinical Innovation [DPI]
U.S. Environmental Protection Agency [EPA]
National Institutes of Environmental Health Sciences [NIEHS]
National Toxicology Program [NTP]
U.S. Food and Drug Administration [FDA]
p53, a tumor suppressor protein, is activated following cellular insult, including DNA damage and other cellular stresses. The activation of p53 regulates cell fate by inducing DNA repair, cell cycle arrest, apoptosis, or cellular senescence. The activation of p53, therefore, is a good indicator of DNA damage and other cellular stresses. The CellSensor p53RE-bla HCT-116 cell line (Invitrogen) contains a stably integrated beta-lactamase reporter gene under control of the p53 response elements. The activation of the reporter gene under culture conditions can be detected by fluorescence intensity. This cell line was used to screen the Tox21 compound library in a 1536-well plate format and to identify agonists that activate the p53 signaling pathway. The cytotoxicity of the Tox21 compound library against the p53 RE-bla HCT-116 cell line was tested in parallel by measuring the intra cellular ATP content in the same wells.
Tox21 Assay Protocol Summary:
The p53RE-bla cells were dispensed at 4,000 cells/5 ul/well in 1536-well black wall/clear bottom plates using a Multidrop dispenser. After the assay plates were incubated at a 37 C/5% CO2 incubator for 5 hours, 23 nL of compounds dissolved in DMSO, positive controls or DMSO only was transferred to the assay plate by a pin tool. The plates were incubated at 37 C for 16 hours. After 1 uL of LiveBLAzerTM B/G FRET substrate was added using a Flying Reagent Dispenser, the plates were incubated at room temperature for 2 hours, and fluorescence intensity was measured by an Envision plate reader. For cell viability readout that measures cytotoxicity, 4 ul/well of CellTiter-Glo reagent was added into the assay plates using a Flying Reagent Dispenser. After 30 min incubation at room temperature, the luminescence intensity in the plates was measured using a ViewLux plate reader.
In the case of COP(=S)(OC)Oc1ccc(SC)c(C)c1, the Potency is reported as “inactive”.
In the case of C#CCOC(C(=O)OCCN(C)C)(c1ccccc1)c1ccccc1, the Potency is reported as “inactive”.
With N#CC(Br)Br the Potency was “inactive”.
With c1ccc2c(c1)Oc1ccccc1O2 the Potency was “inactive”.
For C=CCc1cc(OC)c2c(c1)OCO2, the Potency was “inactive”.
With N#CCC#N the Potency was “inactive”.
For CCCCCC[n+]1ccccc1, the Potency was “inactive”.
In the case of O=C1CCCN1, the Potency is reported as “inactive”.
For C=Cc1cccc(CCl)c1, the Potency was “inactive”.
For Nc1ncn[nH]1, the Potency was “inactive”.
In the case of [O-][Cl+2]([O-])O, the Potency is reported as “inactive”.
In the case of OCCCl, the Potency is reported as “inactive”.
For CC(C)c1ccc(NC(=O)N(C)C)cc1, the Potency was “inactive”.
In the case of C[N+](C)(C)Cc1ccccc1, the Potency is reported as “inactive”.
With O=C(O)CCCOc1ccc(Cl)cc1Cl the Potency was “inactive”.
For Cc1ccc(N)cc1, the Potency was “inactive”.
For CC(C)N1C(=O)c2ccccc2NS1(=O)=O, the Potency was “inactive”.
In the case of CC(C)NC(=O)N1CC(=O)N(c2cc(Cl)cc(Cl)c2)C1=O, the Potency is reported as “inactive”.
With CN(C)c1nc(=O)n(C2CCCCC2)c(=O)n1C the Potency was “inactive”.
With CCNc1nc(NC(C)C)nc(OC)n1 the Potency was “inactive”.
In the case of Cc1coc2c1CCC(C)C2 (stereo not given), the Potency is reported as “inactive”.
With Cc1cccc(C#N)c1 the Potency was “inactive”.
For COc1nc(C)nc(NC(=O)NS(=O)(=O)c2ccccc2Cl)n1, the Potency was “inactive”.
For CC1(C)Cc2cccc(O)c2O1, the Potency was “inactive”.
With BrCCBr the Potency was “inactive”.
In the case of Cc1ccc(N)cc1Cl, the Potency is reported as “inactive”.
In the case of CCC(Br)(CC)C(=O)NC(N)=O, the Potency is reported as “inactive”.
With CCCCC(CC)COC(=O)Cl (stereo not given) the Potency was “inactive”.
For CC1CC(=O)O1 (stereo not given), the Potency was “inactive”.
In the case of CCCCCCI, the Potency is reported as “inactive”.
With CCCCCCCCOC(=O)c1ccccc1C(=O)OCCCCCCCC the Potency was “inactive”.
In the case of BrCc1ccc(Br)cc1, the Potency is reported as “inactive”.
For CC(=[OH+])/C=C(/C)[O-].CC(=[OH+])/C=C(\C)[O-].CC(=[OH+])/C=C(\C)[O-].[Fe], the Potency was “inactive”.
For O=[N+]([O-])c1cc(Cl)ccc1Cl, the Potency was “inactive”.
With COC(=O)c1ccc(CBr)cc1 the Potency was “inactive”.
In the case of CCCC[n+]1ccc(C)cc1, the Potency is reported as “inactive”.
For C=COCCCl, the Potency was “inactive”.
With Nc1c(Cl)cc([N+](=O)[O-])cc1Cl the Potency was “inactive”.
With CC(COc1ccc(Oc2ccccc2)cc1)Oc1ccccn1 (stereo not given) the Potency was “inactive”.
In the case of O=C(Cl)OCc1ccccc1, the Potency is reported as “inactive”.
